Reference: PubChem BioAssay (Tox21)
Results filed as inconclusive are left out. Calls of active or inactive are those of the source. Calls follow the shape of the dose curve; as a rule, active = well fitted curve in the direction sought with a large enough effect in the repeat runs; inconclusive = weak or mixed curves; inactive = no such curve, though single readings can be large; an effect the other way counts as inactive or inconclusive.

What was measured:
[1] = qHTS RealTime-Glo MT Cell Viability Assay in HEK293 cells - 16 hour (AID 1224872); also: top concentration of the series differs between compounds; nearly all actives have a fitted effect of over 50% in size
Outline: (§1)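 Tox21 10K qHTS, HEK293, 600 cells/well, RealTime-Glo reagent co-dispensed with cells; 5 h preincubation, compound by pintool, 37 C, luminescence at 0–40 h.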

[2] = qHTS RealTime-Glo MT Cell Viability Assay in HepG2 cells - 8 hour (AID 1224873); also: nearly all actives have a fitted effect of over 55% in size
Outline: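 HepG2 cells (600/well) mixed with RealTime-Glo MT reagent, settled 5 h at 37 C/5% CO2 before compound addition. Nonlytic NanoLuc luminescence from viable-cell prosubstrate reduction read repeatedly during 40 h treatment at 37 C.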

[3] = qHTS RealTime-Glo MT Cell Viability Assay in HEK293 cells - 40 hour (AID 1224874); details: RealTime-Glo luminescence; max response: hits give low values; also: nearly all actives have a fitted effect of over 50% in size
Outline: (§2)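 Real-time viability in HEK293: signal arises when living cells convert a prosubstrate for NanoLuc in the medium, so luminescence tracks viable cell number. Compound (23 nL, DMSO) added 5 h post-seeding; kinetic reads at 0–40 h, 37 C.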

[4] = A CellTox Green Cytotoxicity Assay to monitor cytotoxicity in HEK293 cells - 24 hour (AID 1224875); also: series mostly up to about 77 µM; nearly all actives have a fitted effect of over 45% in size
Outline: (§3)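 Cells (HEK293, 600/well) and dye reagent are dispensed together. After 5 h at 37 C, 23 nL compound is pinned in. Plates stay at 37 C for 40 h with fluorescence read at 0h, 8h, 16h, 24h, 32h and 40h.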

[5] = A CellTox Green Cytotoxicity Assay to monitor cytotoxicity in HepG2 cells - 16 hour (AID 1224876); also: nearly all actives have a fitted effect of over 45% in size
Outline: (§4)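 Cells and non-lytic dye reagent are dispensed together (600 HepG2 cells/well) and incubated 5 h before DMSO compound transfer. Kinetic fluorescence is then recorded in the same wells during 40 h at 37 C.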

[6] = qHTS RealTime-Glo MT Cell Viability Assay in HepG2 cells - 32 hour (AID 1224877); also: nearly all actives have a fitted effect of over 55% in size
Outline: (§5)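 Cells + NanoLuc/prosubstrate dispensed (600 cells/well) → 5 h at 37 C/5% CO2 → compounds in DMSO transferred → 40 h incubation at 37 C, luminescence read at 0, 8, 16, 24, 32, 40 h.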

[7] = A CellTox Green Cytotoxicity Assay to monitor cytotoxicity in HepG2 cells - 24 hour (AID 1224878); also: nearly all actives have a fitted effect of over 45% in size
Outline: as §4

[8] = A CellTox Green Cytotoxicity Assay to monitor cytotoxicity in HepG2 cells - 40 hour (AID 1224879); also: nearly all actives have a fitted effect of over 40% in size
Outline: as §4

[9] = qHTS RealTime-Glo MT Cell Viability Assay in HEK293 cells - 0 hour (AID 1224880); also: top concentration of the series differs between compounds; nearly all actives have a fitted effect of over 45% in size
Outline: as §2

[10] = A CellTox Green Cytotoxicity Assay to monitor cytotoxicity in HEK293 cells - 32 hour (AID 1224881); also: nearly all actives have a fitted effect of over 40% in size
Outline: as §3

[11] = A CellTox Green Cytotoxicity Assay to monitor cytotoxicity in HepG2 cells - 0 hour (AID 1224882); also: nearly all actives have a fitted effect of over 35% in size
Outline: as §4

[12] = A CellTox Green Cytotoxicity Assay to monitor cytotoxicity in HepG2 cells - 32 hour (AID 1224883); also: nearly all actives have a fitted effect of over 50% in size
Outline: as §4

[13] = A CellTox Green Cytotoxicity Assay to monitor cytotoxicity in HEK293 cells - 8 hour (AID 1224884); also: nearly all actives have a fitted effect of over 35% in size
Outline: as §3

[14] = qHTS RealTime-Glo MT Cell Viability Assay in HepG2 cells - 16 hour (AID 1224885); also: nearly all actives have a fitted effect of over 50% in size
Outline: as §5

[15] = qHTS RealTime-Glo MT Cell Viability Assay in HEK293 cells - 24 hour (AID 1224886)
Outline: as §1

[16] = qHTS RealTime-Glo MT Cell Viability Assay in HEK293 cells - 8 hour (AID 1224887)
Outline: as §2

[17] = A CellTox Green Cytotoxicity Assay to monitor cytotoxicity in HEK293 cells - 16 hour (AID 1224888); also: nearly all actives have a fitted effect of over 35% in size
Outline: as §3

[18] = qHTS RealTime-Glo MT Cell Viability Assay in HepG2 cells - 0 hour (AID 1224889); also: nearly all actives have a fitted effect of over 50% in size
Outline: as §5

[19] = A CellTox Green Cytotoxicity Assay to monitor cytotoxicity in HepG2 cells - 8 hour (AID 1224890); also: nearly all actives have a fitted effect of over 45% in size
Outline: as §4

[20] = qHTS assay to identify small molecule antagonists of the estrogen receptor alpha (ER-alpha) signaling pathway using the BG1 cell line in the presence of 0.1 nM 17-beta-estradiol - cell viability counter screen (AID 1259241); also: nearly all actives have a fitted effect of over 40% in size
Outline: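 Live-cell protease activity (CellTiter-Fluor fluorescence, 30 min) was read in the same wells after VM7Luc4E2 cells had been exposed to compounds with 0.1 nM 17beta-estradiol for 22 hr at 37C.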
% is scaled to controls: 0 for no effect and ±100 for the full control effect.

CCNc1nc(Cl)nc(NC(C)(C)C)n1
inactive: Potency [1] | outcome [2] | max response [3] -11% | Potency [4] | Potency [5] | Potency [6] | Potency [7] | Potency [8] | outcome [9] | Potency [10] | outcome [11] | Potency [12] | Potency [13] | Potency [14] | Potency [15] | Potency [16] | Potency [17] | outcome [18] | Potency [19] | outcome [20]

Cc1ccc(Cl)c(O)c1
inactive: Potency [1] | outcome [2] | max response [3] 1.02% | Potency [4] | Potency [5] | Potency [6] | Potency [7] | Potency [8] | outcome [9] | Potency [10] | outcome [11] | Potency [12] | Potency [13] | Potency [14] | Potency [15] | Potency [16] | Potency [17] | outcome [18] | Potency [19] | outcome [20]

CNC(=O)O/N=C(/CSC)C(C)(C)C
inactive: Potency [1] | outcome [2] | max response [3] -0.61% | Potency [4] | Potency [5] | Potency [6] | Potency [7] | Potency [8] | outcome [9] | Potency [10] | outcome [11] | Potency [12] | Potency [13] | Potency [14] | Potency [15] | Potency [16] | Potency [17] | outcome [18] | Potency [19] | outcome [20]

CCOP(=S)(OCC)Oc1ccc(Cl)cc1Cl
inactive: Potency [1] | outcome [2] | max response [3] 2.64% | Potency [4] | Potency [5] | Potency [6] | Potency [7] | Potency [8] | outcome [9] | Potency [10] | outcome [11] | Potency [12] | Potency [13] | Potency [14] | Potency [15] | Potency [16] | Potency [17] | Potency [19]

Cl/C=C/CCl
inactive: Potency [1] | outcome [2] | max response [3] 7.85% | Potency [4] | Potency [5] | Potency [6] | Potency [7] | Potency [8] | outcome [9] | Potency [10] | outcome [11] | Potency [12] | Potency [13] | Potency [14] | Potency [15] | Potency [16] | Potency [17] | Potency [19] | outcome [20]

Cn1c(CCCC(=O)O)nc2cc(N(CCCl)CCCl)ccc21
inactive: Potency [1] | outcome [2] | max response [3] 1.4% | Potency [4] | Potency [5] | Potency [6] | Potency [7] | Potency [8] | outcome [9] | Potency [10] | outcome [11] | Potency [12] | Potency [13] | Potency [14] | Potency [15] | Potency [16] | Potency [17] | Potency [19] | outcome [20]

O=C1CCCCC1Cl (stereo not drawn)
inactive: Potency [1] | outcome [2] | max response [3] 11.3% | Potency [4] | Potency [5] | Potency [6] | Potency [7] | Potency [8] | outcome [9] | Potency [10] | outcome [11] | Potency [12] | Potency [13] | Potency [14] | Potency [15] | Potency [17] | outcome [18] | Potency [19]

Nc1c(Cl)c(F)nc(OCC(=O)O)c1Cl
inactive: Potency [1] | outcome [2] | max response [3] 2.97% | Potency [4] | Potency [5] | Potency [6] | Potency [7] | Potency [8] | outcome [9] | Potency [10] | outcome [11] | Potency [12] | Potency [13] | Potency [14] | Potency [15] | Potency [16] | Potency [17] | outcome [18] | Potency [19] | outcome [20]

NCC1(CC(=O)O)CCCCC1
inactive: Potency [1] | outcome [2] | max response [3] 1.23% | Potency [4] | Potency [5] | Potency [6] | Potency [7] | Potency [8] | outcome [9] | Potency [10] | outcome [11] | Potency [12] | Potency [13] | Potency [14] | Potency [15] | Potency [16] | Potency [17] | outcome [18] | Potency [19] | outcome [20]

COc1cc(CC(C)N)cc(OC)c1OC (stereo not drawn)
inactive: Potency [1] | outcome [2] | max response [3] -3.07% | Potency [4] | Potency [5] | Potency [6] | Potency [7] | Potency [8] | outcome [9] | Potency [10] | outcome [11] | Potency [12] | Potency [13] | Potency [14] | Potency [15] | Potency [16] | Potency [17] | outcome [18] | Potency [19] | outcome [20]

COP(=O)(O)OC
inactive: Potency [1] | outcome [2] | max response [3] -2.51% | Potency [4] | Potency [5] | Potency [6] | Potency [7] | Potency [8] | outcome [9] | Potency [10] | outcome [11] | Potency [12] | Potency [13] | Potency [14] | Potency [15] | Potency [16] | Potency [17] | outcome [18] | Potency [19] | outcome [20]

O=c1[nH]c2ccccc2o1
inactive: Potency [1] | outcome [2] | max response [3] -0.283% | Potency [4] | Potency [5] | Potency [6] | Potency [7] | Potency [8] | outcome [9] | Potency [10] | outcome [11] | Potency [12] | Potency [13] | Potency [14] | Potency [15] | Potency [16] | Potency [17] | outcome [18] | Potency [19]

CCN(CC)C1CCCCC1
inactive: Potency [1] | outcome [2] | max response [3] 2.39% | Potency [4] | Potency [5] | Potency [6] | Potency [7] | Potency [8] | outcome [9] | Potency [10] | outcome [11] | Potency [12] | Potency [13] | Potency [14] | Potency [15] | Potency [16] | Potency [17] | outcome [18] | Potency [19] | outcome [20]

O=CCCl
inactive: Potency [1] | outcome [2] | max response [3] 6.03% | Potency [4] | Potency [5] | Potency [6] | Potency [7] | Potency [8] | outcome [9] | Potency [10] | outcome [11] | Potency [12] | Potency [13] | Potency [14] | Potency [15] | Potency [16] | Potency [17] | outcome [18] | Potency [19] | outcome [20]
